# PubChem BioAssay (Tox21)
# Values without a mark were called inactive. Results filed as inconclusive are left out. Entries that show only a call come without a potency. Calls of active or inactive are those of the source. Unless noted, the call rests on the fitted dose curve; in most records, active means well fitted curve in the direction sought with a large enough effect in the repeat runs; inconclusive means weak or mixed curves; inactive means no such curve, though single readings can be large; an effect the other way counts as inactive or inconclusive.
# Legend:
# [1] = qHTS assay to identify small molecule agonists of the hypoxia (HIF-1) signaling pathway (AID 1224846; active means well fitted activation curve with a large enough effect in the signal ratio in the repeat runs, not every such curve was filed as active; the % refers to the signal ratio)
# Outline: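 Agonist mode reporter screen. ME-180 cells stably expressing bla under HRE control received test compounds in DMSO for 17 hrs (37C, 5% CO2), and beta-lactamase activity was then detected with the CCF4-AM FRET substrate.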
# [2] = qHTS assay to identify small molecule agonists of H2AX - cell viability counter screen (AID 1224847; calls by dose curve; further: nearly all actives have a fitted effect of over 30% in size; further: potency means the concentration at half of the fitted maximal effect; on activity change, negative = cytotoxicity: top concentration of the series differs between compounds)
# Outline: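 Wild-type CHO-K1 cells (10% FBS medium) were plated overnight at 37C, exposed to compounds at 15 concentrations for 3 hr at 37C (0.76% DMSO final), and viability was read as CellTiter-Glo luminescence after 30 min at room temperature.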
# [3] = qHTS RealTime-Glo MT Cell Viability Assay in HepG2 cells - 24 hour (AID 1224867); further: nearly all actives have a fitted effect of over 50% in size
# Outline: (§1)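 Compound treatment began 5 h after plating HepG2 cells (600/well) with NanoLuc luciferase and prosubstrate. Plates stayed at 37 C for 40 h; luminescence was captured at six time points, 0 h through 40 h.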
# [4] = qHTS RealTime-Glo MT Cell Viability Assay in HEK293 cells - 32 hour (AID 1224868); further: nearly all actives have a fitted effect of over 50% in size; further: potency means the concentration at half of the fitted maximal effect; on activity change, negative = cytotoxic: top concentration of the series differs between compounds
# Outline: (§2)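 Quantitative high-throughput screen of the Tox21 10K library in HEK293: cells and RealTime-Glo reagents plated together, compound added at 5 h, luminescence monitored through 40 h at 37 C.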
# [5] = A CellTox Green Cytotoxicity Assay to monitor cytotoxicity in HEK293 cells - 0 hour (AID 1224869); further: nearly all actives have a fitted effect of over 50% in size
# Outline: (§3)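 Dead-cell fluorescence measured kinetically: asymmetric cyanine dye, HEK293, 600 cells/well, 5 h settle, 23 nL cpd/DMSO, 37 C, reads 0–40 h every 8 h.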
# [6] = qHTS RealTime-Glo MT Cell Viability Assay in HepG2 cells - 40 hour (AID 1224870); further: nearly all actives have a fitted effect of over 50% in size
# Outline: (§4)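 Real-time viability: cells seeded at 600 per well together with NanoLuc and cell-permeant prosubstrate, compounds added after 5 h incubation. Luminescence tracked at 0, 8, 16, 24, 32 and 40 h of exposure.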
# [7] = A CellTox Green Cytotoxicity Assay to monitor cytotoxicity in HEK293 cells - 40 hour (AID 1224871); further: nearly all actives have a fitted effect of over 45% in size; further: potency means the concentration at half of the fitted maximal effect
# Outline: as §3
# [8] = qHTS RealTime-Glo MT Cell Viability Assay in HepG2 cells - 8 hour (AID 1224873); further: nearly all actives have a fitted effect of over 55% in size
# Outline: as §4
# [9] = qHTS RealTime-Glo MT Cell Viability Assay in HEK293 cells - 40 hour (AID 1224874); settings: RealTime-Glo luminescence; max response: stronger effect = lower value; further: nearly all actives have a fitted effect of over 50% in size; further: potency means the concentration at half of the fitted maximal effect
# Outline: (§5)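 600 HEK293 cells per well, dispensed already mixed with RealTime-Glo MT reagents. Compound dosing came 5 h later. The same wells were read for luminescence at 0, 8, 16, 24, 32 and 40 h of exposure at 37 C.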
# [10] = A CellTox Green Cytotoxicity Assay to monitor cytotoxicity in HEK293 cells - 24 hour (AID 1224875); further: nearly all actives have a fitted effect of over 45% in size; further: potency means the concentration at half of the fitted maximal effect
# Outline: as §3
# [11] = qHTS RealTime-Glo MT Cell Viability Assay in HepG2 cells - 32 hour (AID 1224877); further: nearly all actives have a fitted effect of over 55% in size
# Outline: as §1
# [12] = A CellTox Green Cytotoxicity Assay to monitor cytotoxicity in HepG2 cells - 24 hour (AID 1224878); further: nearly all actives have a fitted effect of over 45% in size; further: potency means the concentration at half of the fitted maximal effect
# Outline: (§6)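 First, HepG2 cells (600/well) mixed with reagent were plated; second, after 5 h at 37 C they received compounds via pintool; third, fluorescence was measured at 0 h through 40 h at 8 h intervals.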
# [13] = A CellTox Green Cytotoxicity Assay to monitor cytotoxicity in HepG2 cells - 40 hour (AID 1224879); further: nearly all actives have a fitted effect of over 40% in size; further: potency means the concentration at half of the fitted maximal effect
# Outline: as §6
# [14] = qHTS RealTime-Glo MT Cell Viability Assay in HEK293 cells - 0 hour (AID 1224880); further: top concentration of the series differs between compounds; nearly all actives have a fitted effect of over 45% in size
# Outline: as §5
# [15] = A CellTox Green Cytotoxicity Assay to monitor cytotoxicity in HEK293 cells - 32 hour (AID 1224881); further: nearly all actives have a fitted effect of over 40% in size; further: potency means the concentration at half of the fitted maximal effect
# Outline: as §3
# [16] = qHTS assay to identify small molecule agonists of the estrogen related receptor (ERR) signaling pathway from Tox21 library (AID 1224849; calls by dose curve; further: nearly all actives have a fitted effect of over 15% in size); settings: ERR reporter cell line, ONE-Glo luciferase, 18 h; at 92.4 µM (top of the series) unless noted
# Outline: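 Quantitative HTS in agonist format: NTP ERR cell line, compounds transferred in DMSO after 6 h plating, 18 h incubation at 37 C, ONE-Glo luminescence endpoint.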
# [17] = qHTS RealTime-Glo MT Cell Viability Assay in HEK293 cells - 16 hour (AID 1224872)
# Outline: as §2
# [18] = A CellTox Green Cytotoxicity Assay to monitor cytotoxicity in HepG2 cells - 16 hour (AID 1224876); further: nearly all actives have a fitted effect of over 45% in size; further: potency means the concentration at half of the fitted maximal effect
# Outline: as §6
# [19] = qHTS assay to identify small molecule antagonists of the estrogen related receptor (ERR) signaling pathway from Tox21 library (AID 1224848); further: nearly all actives have a fitted effect of over 50% in size; further: potency means the concentration at half of the fitted maximal effect
# Outline: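 ERR cell line, 2,000 cells/well. 6 h settle, then compound (DMSO) added; 18 h at 37 C; ONE-Glo luminescence after 30 min RT.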
structure (smiles),measurement,setting,value
CC(=O)c1ccc2c(c1)N(CCCN1CCC(CCO)CC1)c1ccccc1S2,Potency,[1],inactive
same,Potency,[2],inactive
same,Potency,[3],inactive
same,Potency,[4],21.3 µM (active)
same,Potency,[5],inactive
same,Potency,[6],inactive
same,Potency,[7],23.9 µM (active)
same,Potency,[8],inactive
same,Potency,[9],21.3 µM (active)
same,Potency,[10],inactive
same,Potency,[11],inactive
same,Potency,[12],23.9 µM (active)
same,Potency,[13],23.9 µM (active)
same,Potency,[14],inactive
same,Potency,[15],23.9 µM (active)
Nc1ccccc1S(=O)(=O)c1ccccc1,Potency,[1],inactive
same,Potency,[2],inactive
same,"activity change, positive = activation",[16],-20.8%
same,Potency,[3],inactive
same,Potency,[4],inactive
same,Potency,[5],inactive
same,Potency,[6],inactive
same,Potency,[7],inactive
same,Potency,[17],inactive
same,Potency,[8],inactive
same,max response,[9],-22.9%
same,Potency,[10],inactive
same,Potency,[18],inactive
same,Potency,[11],inactive
same,Potency,[12],inactive
same,Potency,[13],inactive
same,Potency,[14],inactive
same,Potency,[15],inactive
CC(C)Nc1ccc(NC(C)C)c2c1C(=O)c1ccccc1C2=O,Potency,[1],inactive
same,Potency,[2],26.3 µM (active)
same,Potency,[3],inactive
same,Potency,[4],inactive
same,Potency,[5],inactive
same,Potency,[6],inactive
same,Potency,[7],25.5 µM (active)
same,Potency,[17],inactive
same,Potency,[8],inactive
same,max response,[9],-6.09%
same,Potency,[10],25.5 µM (active)
same,Potency,[18],inactive
same,Potency,[11],inactive
same,Potency,[13],8.07 µM (active)
same,Potency,[14],inactive
same,Potency,[15],25.5 µM (active)
CCOc1ccc(N)c([N+](=O)[O-])c1,Potency,[1],inactive
same,Potency,[2],inactive
same,Potency,[19],inactive
same,"activity change, positive = activation",[16],-0.453%
same,Potency,[3],inactive
same,Potency,[5],inactive
same,Potency,[6],inactive
same,Potency,[7],inactive
same,Potency,[8],inactive
same,Potency,[10],inactive
same,Potency,[11],inactive
same,Potency,[12],inactive
same,Potency,[14],inactive
same,Potency,[15],inactive
CCC(=O)O[C@]1(C(=O)CCl)[C@@H](C)C[C@H]2[C@@H]3CCC4=CC(=O)C=C[C@]4(C)[C@@]3(F)[C@@H](O)C[C@@]21C,Potency,[1],inactive
same,Potency,[2],inactive
same,"activity change, positive = activation",[16],-18.7% [at 42.5 µM]
same,Potency,[5],inactive
same,Potency,[6],inactive
same,Potency,[7],inactive
same,Potency,[8],inactive
same,Potency,[10],inactive
same,Potency,[18],inactive
same,Potency,[11],inactive
same,Potency,[12],inactive
same,Potency,[13],inactive
same,Potency,[14],inactive
same,Potency,[15],inactive
O=C(O)CNCC(=O)O,activation,[1],0.217% [at 7.01 µM]
same,"activity change, negative = cytotoxicity",[2],-1.6% [at 14 µM]
same,"activity change, negative = cytotoxicity",[3],0.0678% [at 6.97 µM]
same,"activity change, negative = cytotoxic",[4],-9.97% [at 6.97 µM]
same,cytotoxicity,[5],-0.535% [at 6.97 µM]
same,"activity change, negative = cytotoxic",[6],1.89% [at 6.97 µM]
same,cytotoxicity increase,[7],3.68% [at 6.97 µM]
same,"activity change, negative = cytotoxicity",[17],-7.32% [at 6.97 µM]
same,"viability change, negative = cytotoxic",[8],0.198% [at 6.97 µM]
same,max response,[9],-8.46%
same,activity change,[10],"3.54% [at 6.97 µM, stronger effect = higher value]"
same,cytotoxicity increase,[18],-9.02% [at 6.97 µM]
same,"activity change, negative = cytotoxic",[11],0.774% [at 6.97 µM]
same,cytotoxicity,[12],-3.31% [at 6.97 µM]
same,cytotoxicity increase,[13],-10.4% [at 6.97 µM]
same,"activity change, negative = cytotoxicity",[14],-1.51% [at 6.97 µM]
same,cytotoxicity increase,[15],4.03% [at 6.97 µM]
CC/C=C\CCOC(=O)CC,Potency,[1],inactive
same,Potency,[2],inactive
same,Potency,[3],inactive
same,Potency,[4],inactive
same,Potency,[5],inactive
same,Potency,[6],inactive
same,Potency,[7],inactive
same,Potency,[17],inactive
same,Potency,[8],inactive
same,max response,[9],0.388%
same,Potency,[10],inactive
same,Potency,[18],inactive
same,Potency,[11],inactive
same,Potency,[12],inactive
same,Potency,[13],inactive
same,Potency,[14],inactive
same,Potency,[15],inactive
CCCCc1ncc(/C=C(\Cc2cccs2)C(=O)O)n1Cc1ccc(C(=O)O)cc1,Potency,[1],inactive
same,Potency,[2],inactive
same,Potency,[3],inactive
same,Potency,[4],inactive
same,Potency,[5],inactive
same,Potency,[6],inactive
same,Potency,[7],inactive
same,Potency,[17],inactive
same,Potency,[8],inactive
same,max response,[9],2.83%
same,Potency,[10],inactive
same,Potency,[18],inactive
same,Potency,[11],inactive
same,Potency,[12],inactive
same,Potency,[14],inactive
same,Potency,[15],inactive
COc1ccc(C(=O)Nc2nc3ccccc3c(NCc3ccccc3)c2C#N)cc1,Potency,[1],inactive
same,Potency,[2],inactive
same,Potency,[19],inactive
same,"activity change, positive = activation",[16],-5.4%
same,Potency,[4],inactive
same,Potency,[5],inactive
same,Potency,[6],inactive
same,Potency,[7],inactive
same,Potency,[17],inactive
same,max response,[9],-18.2%
same,Potency,[10],inactive
same,Potency,[18],inactive
same,Potency,[12],inactive
same,Potency,[14],inactive
same,Potency,[15],inactive
O=C1[C@H]2CCCC[C@H]2C(=O)N1CCCCN1CCN(c2nsc3ccccc23)CC1,Potency,[1],inactive
same,Potency,[2],inactive
same,Potency,[19],26.6 µM (active)
same,"activity change, positive = activation",[16],-38.9% [at 42.5 µM]
same,Potency,[3],inactive
same,Potency,[5],inactive
same,Potency,[6],inactive
same,Potency,[8],inactive
same,Potency,[10],inactive
same,Potency,[18],inactive
same,Potency,[11],inactive
same,Potency,[12],inactive
same,Potency,[13],inactive
same,Potency,[14],inactive
same,Potency,[15],inactive
COc1ccnc(CS(=O)c2nc3ccc(OC(F)F)cc3[nH]2)c1OC (stereo not given),Potency,[1],inactive
same,Potency,[2],inactive
same,Potency,[3],inactive
same,Potency,[4],inactive
same,Potency,[5],inactive
same,Potency,[6],inactive
same,Potency,[7],inactive
same,Potency,[17],inactive
same,Potency,[8],inactive
same,max response,[9],-16.2%
same,Potency,[18],inactive
same,Potency,[11],inactive
same,Potency,[12],inactive
same,Potency,[13],inactive
same,Potency,[14],inactive
same,Potency,[15],inactive
COS(=O)(=O)C(F)(F)F,Potency,[1],inactive
same,Potency,[2],inactive
same,Potency,[3],inactive
same,Potency,[4],inactive
same,Potency,[5],inactive
same,Potency,[6],inactive
same,Potency,[7],inactive
same,Potency,[17],inactive
same,Potency,[8],inactive
same,max response,[9],11.7%
same,Potency,[10],inactive
same,Potency,[18],inactive
same,Potency,[11],inactive
same,Potency,[12],inactive
same,Potency,[13],inactive
same,Potency,[14],inactive
same,Potency,[15],inactive
C=CC(=O)OCCOc1ccccc1,Potency,[2],inactive
same,Potency,[19],inactive
same,"activity change, positive = activation",[16],46.4% (active)
same,Potency,[3],inactive
same,Potency,[4],inactive
same,Potency,[5],inactive
same,Potency,[6],inactive
same,Potency,[7],inactive
same,Potency,[17],inactive
same,max response,[9],2.45%
same,Potency,[10],inactive
same,Potency,[18],inactive
same,Potency,[11],inactive
same,Potency,[12],inactive
same,Potency,[14],inactive
same,Potency,[15],inactive
Cc1cccc(Nc2ccccc2)c1,Potency,[1],inactive
same,Potency,[3],inactive
same,Potency,[4],inactive
same,Potency,[5],inactive
same,Potency,[6],inactive
same,Potency,[7],34.7 µM (active)
same,max response,[9],-10.8%
same,Potency,[10],38.9 µM (active)
same,Potency,[18],43.6 µM (active)
same,Potency,[11],inactive
same,Potency,[12],38.9 µM (active)
same,Potency,[13],38.9 µM (active)
same,Potency,[14],inactive
same,Potency,[15],34.7 µM (active)
